Among the data in PubChem BioAssay (NCI) are growth values, retold here.

This is part of a sample that, as a whole, favours compounds with a hit. Of some 83,000 tested, about 20% had one in any assay.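 For each line, cells grew in 96-well plates with the test compound present at a single concentration for 48 hours.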 Unmarked numbers belong to inactive results. Activity calls are given as the source filed them. Rule for the calls: active = growth percent below 10; inactive = the rest.

Among the test systems are NCI-H23 lung; NCI-H226 lung; NCI-H322M lung; HOP-62 NSCLC; NCI-H460 lung; HOP-92 NSCLC; NCI-H522 lung; A549/ATCC NSCLC; 786-0 renal; COLO 205 colon; DU-145 prostate; K-562 leukemia; MALME-3M melanoma; MDA-MB-231 breast; RXF 393 renal; SF-268 CNS; SF-295 CNS; SF-539 CNS; UACC-257 melanoma; M14 melanoma.
Assay in all cases: NCI-60 one-dose screen, 48 h (100 = growth as untreated, 0 = no growth, -100 = all killed)
Common to all, as to conditions: 10 µM unless noted

Take `COc1ccc(N2CCN(C3=C(Cl)C(=O)c4ncccc4C3=O)CC2)cc1`: the growth with NCI-H23 lung was 55.9%; in the assay with NCI-H226 lung, 94%; in the assay with NCI-H322M lung, 97.2%; in the assay with HOP-62 NSCLC, 85.4%; in the assay on NCI-H460 lung, 52.7%; in the assay with HOP-92 NSCLC, 96.2%. The growth in the assay with NCI-H522 lung was -9.71% (active); in the assay with A549/ATCC NSCLC, 96%; in the assay with 786-0 renal, 107%; in the assay with COLO 205 colon, 30.5%; with DU-145 prostate, 5.58% (active); in the assay with K-562 leukemia it was 6.59% (active). Also, the growth in the assay with MALME-3M melanoma was 23.7%; with MDA-MB-231 breast, 62.5%; with RXF 393 renal it was 15.2%; in the assay with SF-268 CNS, 86%; in the assay on SF-295 CNS, 108%; in the assay on SF-539 CNS, 89.6%. For the same compound, the growth in the assay on UACC-257 melanoma was 24.6%; in the assay on M14 melanoma, 45.6%.

As for `CC1(C)CC[C@]23CC[C@]4(C)[C@H](CC[C@@H]5[C@@]6(C)CC[C@H](NCO)C(C)(C)[C@@H]6CC[C@]54C)[C@H]2[C@H]1OC3`, the growth was 55.7% with NCI-H23 lung; 97.2% in the assay on NCI-H226 lung; 84.2% in the assay on NCI-H322M lung; 79.8% in the assay with HOP-62 NSCLC; -41.1% (active) in the assay with NCI-H460 lung; 40.1% in the assay with HOP-92 NSCLC. Moreover, the growth in the assay with NCI-H522 lung was 101%; in the assay with A549/ATCC NSCLC, 60.5%; in the assay on 786-0 renal it was 64.3%; with COLO 205 colon, -48.5% (active); in the assay on DU-145 prostate, 14.8%; with K-562 leukemia it was 4.93% (active). Besides, the growth in the assay with MALME-3M melanoma was 93.5%; in the assay on MDA-MB-231 breast it was 19.7%; in the assay with RXF 393 renal, 56.3%; with SF-268 CNS, 77%; with SF-295 CNS, 59.6%; with SF-539 CNS, 69%. For the same compound, the growth was 103% with UACC-257 melanoma and 35.9% in the assay on M14 melanoma.

As to `Clc1cccc(/C=N/Nc2nc(N/N=C/c3cccc(Cl)c3)nc(N3CCOCC3)n2)c1`, the growth in the assay with NCI-H23 lung was 70.6%; in the assay with NCI-H226 lung, 60.4%; in the assay on NCI-H322M lung, 53.8%; in the assay with HOP-62 NSCLC, 110%; in the assay on NCI-H460 lung, 78.2%; in the assay with HOP-92 NSCLC it was 65.4%. The growth is 13.9% in the assay on NCI-H522 lung; 46.6% with A549/ATCC NSCLC; 30.6% with 786-0 renal; 36.9% in the assay with COLO 205 colon; 42.5% in the assay with DU-145 prostate; 11.8% in the assay with K-562 leukemia. Moreover, the growth in the assay with MALME-3M melanoma was -43.7% (active); with MDA-MB-231 breast it was 71.3%; with RXF 393 renal, 17.4%; in the assay with SF-268 CNS, 65.9%; in the assay on SF-295 CNS it was 57.7%; in the assay with SF-539 CNS it was 43.6%. In addition, the values for the growth in the assay on UACC-257 melanoma and with M14 melanoma were 39.1% and 35.2%, respectively.

For `CCn1c2ccc(/C=N/N(C)S(=O)(=O)CCN(C)C)cc2c2cc(/C=N/N(C)S(=O)(=O)CCN(C)C)ccc21`, the growth in the assay with NCI-H23 lung was 43.4%; in the assay with NCI-H226 lung, 40.8%; in the assay with NCI-H322M lung, 80.8%; in the assay with HOP-62 NSCLC, 101%; in the assay on NCI-H460 lung it was 73.5%; in the assay with HOP-92 NSCLC it was 42.4%. Also, the growth with NCI-H522 lung is 36%; in the assay on A549/ATCC NSCLC, 84.5%; with 786-0 renal, 50.3%; with COLO 205 colon, 92.8%; in the assay on DU-145 prostate it was 77.3%; in the assay with K-562 leukemia it was 8.55% (active). Also, the growth in the assay on MALME-3M melanoma was 62.7%; in the assay on MDA-MB-231 breast, 55%; in the assay with RXF 393 renal, 46.9%; with SF-268 CNS, 76.7%; in the assay with SF-295 CNS it was 80%; in the assay with SF-539 CNS it was 4.32% (active). For the same compound, the values for the growth in the assay with UACC-257 melanoma and in the assay on M14 melanoma were 92.8% and 66%, respectively.

In the case of `C#C[C@]1(O)CC[C@H]2[C@@H]3CC=C4c5sc(NCc6ccccc6)nc5CC[C@]4(C)[C@H]3CC[C@@]21C`, the growth in the assay with NCI-H23 lung was 54.2%; with NCI-H226 lung, 75.6%; in the assay with NCI-H322M lung, 59.9%; in the assay with HOP-62 NSCLC, 14.1%; with NCI-H460 lung, 51.8%; with HOP-92 NSCLC it was 23.1%. The growth in the assay with NCI-H522 lung was 80%; with A549/ATCC NSCLC, 52%; with 786-0 renal, -72.3% (active); in the assay with COLO 205 colon, 37%; with DU-145 prostate, 71%; in the assay on K-562 leukemia, 1.46% (active). For the same compound, the growth in the assay with MALME-3M melanoma is 43.6%; in the assay with MDA-MB-231 breast it was 48.4%; in the assay with RXF 393 renal, -36% (active); with SF-268 CNS, 47.5%; with SF-295 CNS it was -57.6% (active); in the assay with SF-539 CNS it was -39.9% (active). The values for the growth with UACC-257 melanoma and in the assay with M14 melanoma were -10% (active) and 21.4%, respectively.

With `C#CCOc1cccc(/C(N)=N/C(N)=N/c2nc3ccccc3s2)c1`, the growth in the assay with NCI-H23 lung is 50.2%; with NCI-H226 lung, 68.1%; with NCI-H322M lung, 96.3%; in the assay on HOP-62 NSCLC, -36.3% (active); with NCI-H460 lung, 90.5%; in the assay with HOP-92 NSCLC, 125%. Further, the growth was 96.9% in the assay on NCI-H522 lung; 10.8% in the assay with A549/ATCC NSCLC; 107% in the assay on 786-0 renal; 119% in the assay with COLO 205 colon; 97.4% with DU-145 prostate; 82.2% with K-562 leukemia. For the same compound, the growth with MALME-3M melanoma was 111%; in the assay on MDA-MB-231 breast it was 81.9%; in the assay on RXF 393 renal, 116%; with SF-268 CNS, 100%; in the assay with SF-295 CNS, 31.2%; with SF-539 CNS it was 105%. Further, the growth is 107% with UACC-257 melanoma and 95.8% in the assay on M14 melanoma.

In the case of `O=C1C(N2CCN(c3ccccc3)CC2)=C(Cl)C(=O)c2ncccc21`, the growth in the assay on NCI-H23 lung was 46.3%; in the assay with NCI-H226 lung it was 91.3%; with NCI-H322M lung it was 95.2%; in the assay on HOP-62 NSCLC, 63.9%; in the assay with NCI-H460 lung it was 38.7%; in the assay with HOP-92 NSCLC, 128%. Also, the growth in the assay on NCI-H522 lung was -16.2% (active); in the assay on A549/ATCC NSCLC it was 91.5%; with 786-0 renal, 105%; in the assay on COLO 205 colon it was 65.2%; with DU-145 prostate, 45.7%; in the assay with K-562 leukemia it was 6.19% (active). Further, the growth in the assay with MALME-3M melanoma was -1.87% (active); in the assay on MDA-MB-231 breast, 75.3%; in the assay with RXF 393 renal it was 27.8%; in the assay on SF-268 CNS, 79.4%; with SF-295 CNS, 103%; in the assay on SF-539 CNS, 81.2%. The growth is 55.4% in the assay on UACC-257 melanoma and 69.6% with M14 melanoma.
